Screening results (PubChem BioAssay)
Compounds with a hit are over-represented: about 7.3% of the library has one in this group of screens.
NPC1 prom act: activators of NPC1 promoter | Huh7 NPC1 promoter luciferase reporter, 24 h | Potency, µM (series often up to 9.22 µM), inactives show at the highest dose activation, actives largely listed as activators | 2.4% of 320,000 active | AID 485313; also: % of control where 0% means no effect; nearly all actives have a fitted effect of over 60% in size
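In 1536-well qHTS, Huh7 cells harboring an NPC1 promoter–luciferase construct received compound for 24 h; activation was quantified by luminescence following luciferase reagent addition.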
FLuc counter: counter-screen for miR-21 project: firefly luciferase inhibitors or activators; P08659; purified FLuc, Km substrates, luminescence inhibition; Potency, µM (top dose mostly 57.5 µM), inactives show at the highest dose activity change, negative = inhibition, actives largely listed as inhibitors; 6.9% of 360,000 active;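 also: plate controls were vehicle for no effect and reference inhibitor for full effect; nearly all actives have a fitted effect of over 55% in size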
Target sequence (P08659 whole entry, looked up): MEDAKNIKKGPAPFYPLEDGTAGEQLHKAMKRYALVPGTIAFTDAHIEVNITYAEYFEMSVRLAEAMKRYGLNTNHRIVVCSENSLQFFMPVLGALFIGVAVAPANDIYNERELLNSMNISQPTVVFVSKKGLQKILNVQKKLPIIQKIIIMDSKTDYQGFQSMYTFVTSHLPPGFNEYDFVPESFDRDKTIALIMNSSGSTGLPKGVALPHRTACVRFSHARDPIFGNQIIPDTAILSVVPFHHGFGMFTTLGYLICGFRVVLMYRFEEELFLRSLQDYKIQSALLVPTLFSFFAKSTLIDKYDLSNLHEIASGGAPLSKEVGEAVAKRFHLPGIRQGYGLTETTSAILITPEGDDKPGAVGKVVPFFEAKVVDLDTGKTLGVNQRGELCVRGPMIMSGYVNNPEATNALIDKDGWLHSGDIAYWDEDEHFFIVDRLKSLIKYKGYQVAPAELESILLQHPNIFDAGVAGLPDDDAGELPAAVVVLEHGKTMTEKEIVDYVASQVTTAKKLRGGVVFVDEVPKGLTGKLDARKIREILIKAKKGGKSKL
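Purified P. pyralis luciferase, 10 nM final, with Km-level 10 uM D-luciferin and 10 uM ATP in 50 mM Tris acetate pH 7.5, 10 mM Mg acetate, 0.01% Tween-20, 0.05% BSA; 6-point qHTS titration about 60 µM downward; luminescence read.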
Rab9 promoter act: activators of Rab9 promoter; Huh7 Rab9 promoter-luciferase reporter, luminescence, 24 h; Potency, µM (series often up to 9.22 µM), without a hit: at the top dose activation, negative = inhibition, hits mostly activators; 2.8% of 320,000 active; AID 485297; also: % of control where 0% means no effect; nearly all actives have a fitted effect of over 60% in size
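Using Huh7 cells stably transfected with Rab9 promoter–luciferase, compounds were incubated 24 h at 37 °C, 5% CO2; luciferase luminescence was read 10 min after reagent addition.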
ELG1 genotox: induces genotoxicity in HEK293T cells with luciferase-tagged ELG1; HEK293T ELG1-luciferase reporter, luminescence, 16 h; Potency, µM (series often up to 46 µM), inactives show at the highest dose activity change, positive = activation, most hits filed as activators; 1.3% of 330,000 active; AID 504466; also: % of control where 0% means no effect; nearly all actives have a fitted effect of over 60% in size
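16 hr compound incubation (37 °C, 5% CO2) of HEK293T cells carrying luciferase-tagged ELG1; luciferase then measured by ONE-Glo luminescence after 30 min at RT.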
SMN2 splice up: enhancers of SMN2 splice variant expression; HEK293 SMN2-luciferase splicing reporter, luminescence, 30-36 h; Potency, µM (titrated, usually from 46.1 µM), for inactives: at the highest dose activity change, positive = activation, actives largely listed as activators; 2.8% of 210,000 active; AID 1458; also: % of control where 0% means no effect; nearly all actives have a fitted effect of over 55% in size
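qHTS luciferase splicing reporter: luminescence rises when SMN2 exon 7 is included in transfected HEK293 cells. Compound exposure lasted 30-36 h at 37C, with 4.5 mM final sodium butyrate as control, followed by a ONE-Glo read.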
Luc counter: blocks Kinase-Glo luciferase, a counter-screen artifact; Q27757; Kinase-Glo luciferase, ATP luminescence, 8 min; Potency, µM (doses to about 38.3 µM), without a hit: top-dose activity change, negative = inhibition, usual class: inhibitors; 0.28% of 200,000 active; AID 1379; also: % is scaled to controls: 0 for no effect and ±100 for the full control effect; nearly all actives have a fitted effect of over 60% in size
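Recombinant Kinase-Glo luciferase, 10 uM ATP (linear range), luciferin; imidazole pH 7.2 / KCl / MgCl2 / Tween / BSA buffer; 8 min RT; luminescence.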
The depositor's hits bear a star; [ ] = remark or other dose. Calls follow the shape of the dose curve; as a rule, active = well fitted curve in the direction sought with a large enough effect; inconclusive = small, poorly fitted or top-dose-only effect, or another doubt; inactive = no such curve, though single readings can be large; an effect the other way counts as inactive or inconclusive. Potency is read from the fitted curve at half-maximal effect.

How did Cc1ccnc(Nc2nc(-c3ccc(F)cc3)cs2)c1 do in these assays?
NPC1 prom act: 1.78µM*; FLuc counter: 0.849µM*; Rab9 promoter act: 2.51µM*; ELG1 genotox: inconclusive

Results for Fc1ccccc1-c1nc2ccccc2[nH]1 ?
NPC1 prom act: 3.55µM*; FLuc counter: 9.53µM*; Rab9 promoter act: 1.78µM*; ELG1 genotox: inconclusive; Luc counter: inconclusive

What do the screens show for `Cc1c(Cl)cnc(NC(=O)CSc2nnc3ccccn23)c1Cl`?
NPC1 prom act: 20.8%; FLuc counter: inconclusive; Rab9 promoter act: inconclusive; ELG1 genotox: 18.4µM*; SMN2 splice up: inconclusive; Luc counter: 3.1%

Results for COCc1ccc(O)c2ncccc12 ?
NPC1 prom act: -34.5%; FLuc counter: -0.1%; Rab9 promoter act: -30.6%; ELG1 genotox: -15.9%; SMN2 splice up: 5.9%; Luc counter: -3.5%

How did COc1ccc(CCNC(=O)c2cc3c(=O)n4ccccc4nc3n2C)cc1 do in these assays?
FLuc counter: 1.1%

How did Cc1ccn2cc(C(=O)Nc3ccccc3N3CCOCC3)nc2c1 do in these assays?
NPC1 prom act: 20.7%; FLuc counter: 15.1µM*; Rab9 promoter act: 17.2%; ELG1 genotox: 3.4%; SMN2 splice up: -2.7%; Luc counter: -3.1%

How did Clc1ccc(-c2n[nH]c3c2CCC3)c(Cl)c1 do in these assays?
NPC1 prom act: 0.9%; FLuc counter: 1.3%; Rab9 promoter act: -4.3%; ELG1 genotox: -0.6%; SMN2 splice up: -16.3%; Luc counter: -0.5%

What do the screens show for `COc1ccc(C(=O)Nc2ccc(NC(C)=O)cc2)cc1S(=O)(=O)N(C)Cc1ccccc1`?
NPC1 prom act: -1.6%; FLuc counter: 4.2%; Rab9 promoter act: -4.4%; ELG1 genotox: -5.1%

What do the screens show for `Cc1ccc(OCc2nc(-c3ccccn3)no2)c(Br)c1`?
NPC1 prom act: 0.1µM*; FLuc counter: 0.213µM*; Rab9 promoter act: 0.282µM*; ELG1 genotox: 0.326µM*; SMN2 splice up: -61.5%; Luc counter: 10µM*

What do the screens show for `CC(=O)c1sc(N/N=C\c2cccc(Br)c2)nc1C`?
NPC1 prom act: -2.7%; FLuc counter: 10.7µM*; Rab9 promoter act: 17.6%; ELG1 genotox: 5.9%; SMN2 splice up: inconclusive; Luc counter: -4.0%

Results for O=C(Nc1cccc(-c2ccc(N3CCOCC3)nn2)c1)c1ccccc1 ?
NPC1 prom act: 2.82µM*; FLuc counter: 2.69µM*; Rab9 promoter act: inconclusive; ELG1 genotox: inconclusive

How did Cc1nc2c3ccccc3nc(SCC(=O)N3CC(C)CC(C)C3)n2n1 (centres undefined) do in these assays?
NPC1 prom act: 2.4%; FLuc counter: 8.4%; Rab9 promoter act: -24.4%; ELG1 genotox: inconclusive; SMN2 splice up: -3.6%; Luc counter: -3.6%

What do the screens show for `COc1cc2cnc(-c3ccsc3)cc2cc1OC`?
ELG1 genotox: 8.0%

Results for O=[N+]([O-])c1ccc(CSc2nc3ccccc3o2)cc1 ?
NPC1 prom act: 0.631µM*; FLuc counter: 2.39µM*; Rab9 promoter act: 0.891µM*; ELG1 genotox: inconclusive; SMN2 splice up: 7.94µM*; Luc counter: -1.7%

How did COC(=O)c1ccc(N/C=C/C(=O)c2ccccc2)cc1 do in these assays?
NPC1 prom act: inconclusive; FLuc counter: 0.601µM*; Rab9 promoter act: 0.501µM*; ELG1 genotox: inconclusive

Results for CCOc1ccc(CCNC(=O)Cc2ccc(NC(=O)C3=C(C)OCCS3)cc2)cc1 ?
NPC1 prom act: inconclusive; FLuc counter: 4.26µM*; Rab9 promoter act: inconclusive; ELG1 genotox: 7.0%

What do the screens show for `CC(C)(CS)C(=O)N1CCC[C@H]1C(=O)O`?
SMN2 splice up: -6.2%[20.6 µM]; Luc counter: 2.4%[17.1 µM]
